Measured values from PubChem BioAssay AID602261 (Sanford-Burnham Center for Chemical Genomics, 2012).
The campaign covered roughly 360,000 compounds. About 2,400 (0.67%) were called active.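 Rule for the calls: active = compounds whose normalised, plate-corrected inhibition of enzyme fluorescence in the single-dose primary screen is 50% or more; inactive = the rest.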 For the sample, actives were picked, then their nearest neighbours and some compounds at random.

biological target: Fatty acid synthase (Homo sapiens) (UniProt P49327); experiment: FAS thioesterase domain inhibitors, primary screen, biochemical, fluorescence intensity, uHTS (AID 602261); details: recombinant FAS-TE, OMFH fluorogenic substrate, fluorescence endpoint; at 15 µM; hits give high values;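 note: 0% = DMSO with enzyme and 100% = substrate without enzyme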
Sequence (P49327 whole entry, looked up, the tested form may be a part): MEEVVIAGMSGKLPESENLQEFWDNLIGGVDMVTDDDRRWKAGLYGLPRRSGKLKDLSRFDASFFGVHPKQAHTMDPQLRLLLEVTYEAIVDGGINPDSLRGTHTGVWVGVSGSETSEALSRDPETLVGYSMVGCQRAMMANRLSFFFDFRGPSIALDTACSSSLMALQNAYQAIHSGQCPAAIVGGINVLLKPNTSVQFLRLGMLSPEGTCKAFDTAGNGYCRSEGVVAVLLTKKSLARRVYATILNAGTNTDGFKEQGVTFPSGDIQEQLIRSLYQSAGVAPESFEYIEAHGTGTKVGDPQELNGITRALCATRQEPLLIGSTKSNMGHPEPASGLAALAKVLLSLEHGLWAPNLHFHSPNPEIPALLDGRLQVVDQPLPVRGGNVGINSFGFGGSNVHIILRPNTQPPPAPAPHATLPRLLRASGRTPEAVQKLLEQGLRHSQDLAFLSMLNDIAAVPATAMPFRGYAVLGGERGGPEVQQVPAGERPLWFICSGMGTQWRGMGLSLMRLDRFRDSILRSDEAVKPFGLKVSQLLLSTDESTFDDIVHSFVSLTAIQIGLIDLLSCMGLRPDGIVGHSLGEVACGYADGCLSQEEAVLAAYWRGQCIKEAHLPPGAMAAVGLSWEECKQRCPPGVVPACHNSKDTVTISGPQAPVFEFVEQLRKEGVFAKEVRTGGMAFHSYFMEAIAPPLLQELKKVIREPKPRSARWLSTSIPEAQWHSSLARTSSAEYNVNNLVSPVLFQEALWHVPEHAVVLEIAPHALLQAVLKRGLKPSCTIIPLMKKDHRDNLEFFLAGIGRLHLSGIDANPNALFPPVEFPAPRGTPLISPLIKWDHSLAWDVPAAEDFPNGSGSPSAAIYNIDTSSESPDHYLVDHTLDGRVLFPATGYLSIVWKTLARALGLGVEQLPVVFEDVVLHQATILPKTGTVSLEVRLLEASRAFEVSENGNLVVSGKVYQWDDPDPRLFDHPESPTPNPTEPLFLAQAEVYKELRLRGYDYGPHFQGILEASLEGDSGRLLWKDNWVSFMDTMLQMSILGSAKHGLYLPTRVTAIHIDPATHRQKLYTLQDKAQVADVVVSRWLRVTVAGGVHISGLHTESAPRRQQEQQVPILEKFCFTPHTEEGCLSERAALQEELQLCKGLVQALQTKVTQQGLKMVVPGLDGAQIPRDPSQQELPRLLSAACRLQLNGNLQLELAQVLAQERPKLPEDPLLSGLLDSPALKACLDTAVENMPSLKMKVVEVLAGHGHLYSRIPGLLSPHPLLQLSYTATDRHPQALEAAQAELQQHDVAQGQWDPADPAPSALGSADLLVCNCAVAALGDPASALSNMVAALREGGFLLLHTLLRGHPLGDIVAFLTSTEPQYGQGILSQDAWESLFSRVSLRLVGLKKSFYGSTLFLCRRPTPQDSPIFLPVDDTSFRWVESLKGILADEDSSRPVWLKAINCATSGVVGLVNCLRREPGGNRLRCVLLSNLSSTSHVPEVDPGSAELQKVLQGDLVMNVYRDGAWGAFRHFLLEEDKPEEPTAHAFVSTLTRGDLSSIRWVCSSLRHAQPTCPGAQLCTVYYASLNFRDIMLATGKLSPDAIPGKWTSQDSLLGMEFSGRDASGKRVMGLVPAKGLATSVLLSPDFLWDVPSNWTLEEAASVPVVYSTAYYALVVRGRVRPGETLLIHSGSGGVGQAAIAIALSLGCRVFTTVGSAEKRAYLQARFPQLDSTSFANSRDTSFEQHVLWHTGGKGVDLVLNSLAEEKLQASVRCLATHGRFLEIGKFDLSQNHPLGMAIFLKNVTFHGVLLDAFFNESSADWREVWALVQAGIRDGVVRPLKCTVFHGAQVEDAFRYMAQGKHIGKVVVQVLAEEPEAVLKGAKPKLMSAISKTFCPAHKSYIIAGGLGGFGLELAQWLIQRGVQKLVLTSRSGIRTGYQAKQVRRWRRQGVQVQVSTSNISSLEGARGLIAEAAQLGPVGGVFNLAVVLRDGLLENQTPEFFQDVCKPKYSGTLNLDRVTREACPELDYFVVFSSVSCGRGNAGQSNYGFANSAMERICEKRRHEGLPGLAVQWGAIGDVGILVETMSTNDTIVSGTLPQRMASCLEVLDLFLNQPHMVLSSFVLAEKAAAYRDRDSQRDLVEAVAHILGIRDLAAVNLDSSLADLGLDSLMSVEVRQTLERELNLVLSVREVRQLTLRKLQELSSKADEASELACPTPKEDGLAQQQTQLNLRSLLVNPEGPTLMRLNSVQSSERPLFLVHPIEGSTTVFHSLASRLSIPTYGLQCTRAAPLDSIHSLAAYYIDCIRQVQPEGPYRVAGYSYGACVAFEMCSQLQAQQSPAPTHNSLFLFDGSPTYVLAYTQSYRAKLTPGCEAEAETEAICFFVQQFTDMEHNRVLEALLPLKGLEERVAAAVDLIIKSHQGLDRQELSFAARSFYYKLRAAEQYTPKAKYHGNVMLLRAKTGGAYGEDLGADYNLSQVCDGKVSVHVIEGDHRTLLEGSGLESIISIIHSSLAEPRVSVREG

SMILES | inhibition
COc1cc(/C=C/c2ccc(/C=C/c3cc(OC)c(OC)c(OC)c3)cc2)cc(OC)c1OC | 8.2% (inactive)
Cc1ccc(C(=O)N/C(=C\c2cn(S(=O)(=O)N(C)C)c3ccccc23)C(=O)N2CCCC2)cc1 | 86.5% (active)
Cc1cccc(CN2CCC(CNC(=O)Nc3ccc(F)c(Cl)c3)CC2)c1 | 2.9% (inactive)
COCCCN1C(=O)C(CC(=O)NCc2cccs2)CC(C(=O)N2CCOCC2)=C1C (centres undefined) | -5.4% (inactive)
Cc1noc(C)c1NC(=O)Nc1cccc2c1O[C@H](CN(C)S(=O)(=O)c1c(C)noc1C)[C@@H](C)CN([C@H](C)CO)C2=O | 3.4% (inactive)
O=C(COC(=O)c1cc([N+](=O)[O-])ccc1NCc1ccccc1)NC1CCCCC1 | 60.7% (active)
O=S(=O)(Nc1cccc(-n2cnnn2)c1)c1cnc(Cl)c(Cl)c1 | 56.8% (active)
Cc1ccc(NC(=O)[C@H](Cc2ccccc2)NC(=O)CC[C@H]2O[C@@H](n3ccc(=O)[nH]c3=O)[C@H](O)[C@@H]2O)cc1C | -9.9% (inactive)
CCc1ccc(C(=O)OCC(=O)Nc2cccc(S(=O)(=O)NC3=NCCCCC3)c2)cc1 | 1.8% (inactive)
O=C1OCCN1C(=O)[C@H]1[C@H](c2ccc(F)cc2)C(c2ccccc2)=NN1c1ccc(Br)cc1 | 46.2% (inactive)
CSc1ccccc1NC(=O)c1cnc2sc(C)cn2c1=O | 4.9% (inactive)
COc1ccc(C2CC(c3ccccc3)=NN2C(=O)CSc2nccc(=O)[nH]2)cc1 (centres undefined) | -5.6% (inactive)
CCOc1ccccc1N(CC(=O)NC1CCCCC1)C(=O)CCCC(=O)Nc1ccccn1 | -7.1% (inactive)
O=C(NCc1ccco1)c1ccc([N+](=O)[O-])cc1Cl | 5.6% (inactive)
O=c1oc(-c2ccco2)nc2sc3c(c12)CCCCC3 | 59.2% (active)
Fc1ccc2nc(Nc3nc4c(s3)CCCC4)sc2c1 | 7.4% (inactive)
Cc1ccc([C@H]2N[C@]3(CCCN(CC4CCCCC4)C3=O)[C@H]3C(=O)N(Cc4ccccc4)C(=O)[C@@H]23)cc1 | 21.4% (inactive)
Cc1cccc(CS(=O)(=O)c2ncc(Cl)c(C(=O)Nc3ccc(F)cc3)n2)c1 | 56.5% (active)
Nc1ccc(SCCN2C(=O)c3ccccc3C2=O)cc1 | -1.7% (inactive)
COC(=O)c1cc(C(=O)NC(C)C2CC3CCC2C3)cc([N+](=O)[O-])c1 (centres undefined) | 50.5% (active)
O=C(NC1CCCC1)C1c2ccccc2OCC(=O)N1Cc1ccccc1 (centres undefined) | -7.8% (inactive)
Cn1c(NN)nc2sc3c(c2c1=O)CCC3 | 0% (inactive)
CCCCN(CC(=O)Nc1cccc(S(=O)(=O)N2CCCC2)c1)Cc1nc2ccccc2c(=O)[nH]1 | 8.2% (inactive)
Cc1cc(C(=O)N/N=C/c2cc([N+](=O)[O-])cc(C)c2O)n[nH]1 | 65.7% (active)
